Holding throughout (design): species or system human, MV4-11 + K-562 + COLO205 + SK-N-BE2 + OVCAR-8
The subject of one test is ACVR1. Conditions: read-out: apparent Kd, n = 1.
Another test concerns AKT3. The conditions noted are these: read-out: apparent Kd, n = 1.
A further test concerns MAP2K2. Conditions: read-out: apparent Kd, n = 1.
Another test relates to PIK3C3. Conditions: read-out: apparent Kd, n = 1.
Another test concerns PIK3C2A. Conditions: read-out: apparent Kd, n = 1.
In another test the test system is CDK10. The conditions noted are these: read-out: apparent Kd, n = 1.
In the next test the test system is MAP4K2. Conditions: read-out: apparent Kd, n = 1.
The subject of another test is MAP4K3. Conditions: read-out: apparent Kd, compound concentrations: 100 nM and 1000 nM (sheet 'Samples'), n = 1.
In another test the test system is MAP4K5. Conditions: read-out: apparent Kd, n = 1.
In a further test the test system is RPS6KA1. Conditions: read-out: apparent Kd; compound concentrations: 100 nM and 1000 nM (sheet 'Samples'), CATDS: 7.3742407001506898E-3; n = 1.
The test system of another test is SLK. The conditions noted are these: read-out: apparent Kd, compound concentrations: 100 nM and 1000 nM (sheet 'Samples'), n = 1.
Another test relates to TGFBR1. Conditions: read-out: apparent Kd; compound concentrations: 100 nM and 1000 nM (sheet 'Samples'), CATDS: 6.2904955022957598E-3; n = 1.
Another test concerns STK11. Conditions: read-out: apparent Kd, n = 1.
The test system of another test is TP53RK. The conditions noted are these: read-out: apparent Kd, n = 1.
A further test concerns PIM2. The conditions noted are these: read-out: apparent Kd; compound concentrations:100 nM and 1000 nM (sheet 'Samples'); n = 1.
Another test concerns AKT2. Conditions: read-out: apparent Kd, n = 1.
Another test has as its system IKBKE. Conditions: read-out: apparent Kd; compound concentrations:100 nM and 1000 nM (sheet 'Samples'); n = 1.
Another test deals with NEK9. The conditions noted are these: read-out: apparent Kd; compound concentrations:100 nM and 1000 nM (sheet 'Samples'); n = 1.
[1] abbreviates: compound concentrations:100 nM and 1000 nM (sheet 'Samples').

The structures appear in SMILES notation. Like-named read-outs stand apart in the source and are kept apart here.

For the compound `CNCc1ccc(-c2cc(-c3nc(-c4ccc(S(=O)(=O)C(C)C)cc4)cnc3N)on2)cc1` [VE-822], the potency estimated from few doses was 0.081 µM in the test on ACVR1 (setting [1]), 1.76 µM with AKT3 (setting [1]), 1.7 µM in the test on MAP2K2 (setting [1]) and 0.5 µM with PIK3C3 (setting [1]).
`COC(=O)c1cccc(NC(=O)NC2CCN(c3ccnc(Nc4cc(OC)c(OC)c(OC)c4)n3)C2)c1` (centres unmarked) [GSK1379767A]: the potency estimated from few doses is 1.88 µM with MAP2K2 (compound concentrations: 100 nM and 1000 nM (sheet 'Samples'), CATDS: 9.7469990790668801E-2); 2.08 µM in the test with PIK3C2A (compound concentrations: 100 nM and 1000 nM (sheet 'Samples'), CATDS: 9.3691802712770805E-2).
In the case of `O=C(O)C(F)(F)F.O=C(O)C(F)(F)F.O=c1[nH]ccc2nc(N[C@@H]3CCCNC3)nc(Nc3ccc(S(=O)(=O)N4CCOCC4)cc3)c12.O=c1[nH]ccc2nc(N[C@@H]3CCCNC3)nc(Nc3ccc(S(=O)(=O)N4CCOCC4)cc3)c12` [GSK2177277A], the potency estimated from few doses in the test on ACVR1 (compound concentrations: 100 nM and 1000 nM (sheet 'Samples'), CATDS: 7.8898197775333495E-3) is 0.605 µM; in the test with CDK10 (compound concentrations: 100 nM and 1000 nM (sheet 'Samples'), CATDS: 2.6189541098699299E-2) it was 0.032 µM; in the test on MAP2K2 (compound concentrations: 100 nM and 1000 nM (sheet 'Samples'), CATDS: 5.9505583835806203E-3) it was 2.52 µM; with MAP4K2 (compound concentrations: 100 nM and 1000 nM (sheet 'Samples'), CATDS: 1.18083453898033E-2), 0.173 µM; in the test with MAP4K3 (CATDS: 1.3665369195518201E-2), 0.12 µM; with MAP4K5 (compound concentrations: 100 nM and 1000 nM (sheet 'Samples'), CATDS: 2.1531310564231101E-2), 0.0457 µM. Further, the potency estimated from few doses with RPS6KA1 is 0.792 µM; in the test on SLK (CATDS: 7.3686549547766099E-3), 0.794 µM; with TGFBR1 it was 1.74 µM.
For `CN[C@H](C#Cc1c(F)ccc2c1/C(=C/c1[nH]ccc1OC)C(=O)N2)CO.Cl` [RO0283049-001], in the test on STK11 (compound concentrations: 100 nM and 1000 nM (sheet 'Samples'), CATDS: 2.2375085806392098E-2), the potency estimated from few doses was 1.19 µM.
On to `NS(=O)(=O)c1ccc(NC=C2C(=O)Nc3ccc4ncsc4c32)cc1` [GW589933X], for which the potency estimated from few doses with MAP4K3 (CATDS: 1.6349767602700901E-2) was 2.07 µM.
Take `Nc1nccc(-c2ccc3c(N)n[nH]c3c2)n1` [GSK1034945A]: the potency estimated from few doses in the test on TP53RK (setting [1]) was 1.54 µM.
`COc1cc[nH]c1/C=C1\C(=O)Nc2ccc(F)c(C#C[C@@H](O)[C@@H](N)[C@@H](C)O)c21` [RO0283120-000]: the potency estimated from few doses in the test on MAP4K2 (setting [1]) is 1.07 µM; in the test on STK11 (setting [1]), 1.01 µM.
As for `O=C(Nc1n[nH]c2nc(-c3ccccc3O)ccc12)C1CC1` [SB-711880], the figures for the potency estimated from few doses in the test with MAP4K2 (setting [1]) and with MAP4K5 (setting [1]) were 1.46 µM and 1.76 µM, respectively.
Consider `CC(C)N1CC(=O)N(C)c2cnc(Nc3cccc(S(=O)(=O)CCN4CCOCC4)c3)nc21` [BI00009348], for which the potency estimated from few doses in the test on SLK (CATDS: 4.9346970439547798E-2) is 1.92 µM.
With `CCn1c(-c2nonc2N)nc2cncc(C(=O)N3CC[C@H](N)C3)c21.Cl` [SB-772077-B], in the test with PIM2, the potency estimated from few doses was 0.122 µM.
With `COc1ccc(Nc2nccc(NCCNC(=O)Nc3cc(C)ccc3C)n2)cc1` [GSK1379899A], the potency estimated from few doses with AKT2 (compound concentrations: 100 nM and 1000 nM (sheet 'Samples'), CATDS: 3.9720416292935899E-2) is 2.19 µM.
On to `Cc1occc1-c1nc(N)c(OC[C@@H](N)Cc2c[nH]c3ccccc23)cc1-c1cc2c(C)n[nH]c2cn1` [GSK1660450B], for which the potency estimated from few doses in the test with MAP4K5 (setting [1]) is 0.0505 µM.
As for `Cl.Nc1nc(-c2ccc3c(c2)C(=Cc2cc(Br)c(O)c(Br)c2)C(=O)N3)cs1` [GW407323A], the potency estimated from few doses in the test with TP53RK (compound concentrations: 100 nM and 1000 nM (sheet 'Samples'), CATDS: 2.8034660612356401E-2) is 1.95 µM.
As for `Nc1nc(-c2ccc3c(N)n[nH]c3c2)cc(N2CCCC(NC(=O)c3ccccc3)C2)n1` (centres unmarked) [GSK2286775B], the potency estimated from few doses in the test with AKT2 (setting [1]) is 1.37 µM; in the test on IKBKE, 0.298 µM; in the test with MAP2K2 (setting [1]) it was 1.56 µM; in the test on PIK3C2A (setting [1]), 1.91 µM; in the test on TP53RK (setting [1]) it was 2.23 µM.
On to `Cc1cc(NC(=O)c2cccc(NC(=O)/C=C/CN(C)C)c2)ccc1Nc1nccc(-c2cccnc2)n1` [JNK-IN-7], for which the potency estimated from few doses in the test on CDK10 (setting [1]) is 0.844 µM; in the test on NEK9, 1.38 µM; in the test with PIK3C3 (setting [1]), 1.57 µM.
As for `CCC(CC)(CC)n1cnc2c(N)ncnc21` [SKF-97620], the potency estimated from few doses is 1.43 µM in the test on PIK3C2A (compound concentrations: 100 nM and 1000 nM (sheet 'Samples'), CATDS: 2.66380598887557E-2); 0.852 µM in the test with PIK3C3 (compound concentrations: 100 nM and 1000 nM (sheet 'Samples'), CATDS: 3.20593447179814E-2).
As to `Cl.Cn1c(=O)c(Cc2ccccc2F)cc2cnc(NC3CCOCC3)nc21` [RO3305377-001], the potency estimated from few doses with AKT3 (compound concentrations: 100 nM and 1000 nM (sheet 'Samples'), CATDS: 1.8504555943704901E-2) is 1.38 µM.
